Screening data deposited in PubChem by Sanford-Burnham Center for Chemical Genomics.
A selection: hits, their analogues and other compounds. The true share with any hit is near 31%.
CYP2C19 inh – blockers of cytochrome P450 2C19 activity – biochemical, luminescence, ADME assay, primary screen; P33261; CYP2C19 Supersomes, luciferin-H EGE luminescence, 30 min; inhibition, % at 5 µM; 21% of 96,000 active;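 active means CYP2C19 inhibition above a set limit at 5 µM in the primary screen, cut at about 50% in these data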;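 further: plate controls were negative control wells for no effect and 2.5 mM tranylcypromine positive control for full effect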
Target sequence (P33261 whole entry, looked up): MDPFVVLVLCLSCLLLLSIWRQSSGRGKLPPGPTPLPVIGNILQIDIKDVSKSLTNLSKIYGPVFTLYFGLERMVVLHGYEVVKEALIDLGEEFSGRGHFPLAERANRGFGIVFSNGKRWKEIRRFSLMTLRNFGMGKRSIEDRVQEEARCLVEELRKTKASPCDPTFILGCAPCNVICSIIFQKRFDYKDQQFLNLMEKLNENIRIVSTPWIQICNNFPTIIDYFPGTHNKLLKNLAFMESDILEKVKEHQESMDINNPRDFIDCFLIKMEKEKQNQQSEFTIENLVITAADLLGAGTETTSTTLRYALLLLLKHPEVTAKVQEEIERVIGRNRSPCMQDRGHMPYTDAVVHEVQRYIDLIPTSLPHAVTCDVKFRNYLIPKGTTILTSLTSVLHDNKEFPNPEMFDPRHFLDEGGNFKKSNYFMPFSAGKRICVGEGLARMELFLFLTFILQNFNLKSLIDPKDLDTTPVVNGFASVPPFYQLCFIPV
CYP2C9 activ – human CYP2C9 activators, primary screen, biochemical, luminescence; Cytochrome P450 2C9 (Homo sapiens), P11712; 1.4% of 96,000 active; activation factor at 5 µM; recombinant CYP2C9, luciferin-H conversion; hits give high values; factor 1 = untreated enzyme, 0 = blocked;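 active means activation factor of 2 or more for CYP2C9 at a 5 µM dose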;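 further: 0 = sulfaphenazole-blocked wells and 1 = vehicle-only wells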
CYP2C19 act – human CYP2C19 activators, primary screen, biochemical, luminescence | AID 1025, 2008 | activation factor at 5 µM | recombinant CYP2C19, luciferin-H EGE luminescence; hits give high values; 0 = fully inhibited enzyme, 1 = untreated enzyme | Cytochrome P450 2C19 (Homo sapiens), P33261 | 96,000 tested, under 10 active;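 active means activation factor of at least 2 at 5 µM in the primary screen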;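 further: 0 = wells with 2.5 mM tranylcypromine and 1 = vehicle-only wells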
PLAP activator – PLAP enzyme activators, biochemical, luminescence, HTS; 1.2% of 96,000 active; AID 696, 2007; activation fold at 20 µM; purified PLAP enzyme, luminescent substrate read-out; hits give high values; in the data active means activation fold above about 2
CYP2C9 inhib – blockers of cytochrome P450 2C9 activity – biochemical, luminescence, ADME assay, primary screen; P11712; 20% of 96,000 active; inhibition, % at 5 µM; CYP2C9 Supersomes, luciferin-H conversion;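 active means blocking of liver enzyme CYP2C9 beyond about 50% at 5 µM, limit read from the data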
Active calls of the source: *; . = no result given.

SMILES | CYP2C19 inh | CYP2C9 activ | CYP2C19 act | PLAP activator | CYP2C9 inhib
O=C(NCc1cn2ccsc2n1)c1cccs1 | -4 | 1 | 1 | 0.8 | 1
Cc1ccccc1C(=O)N1CCc2ccccc2C1 | . | 0.8 | . | 1 | 16
CCOc1ccccc1CNC(=O)c1cc2oc3ccccc3c2n1CC | 66* | 1.1 | 0.3 | 1.1 | -11
O=C(C1CCC(=O)N1Cc1ccccc1Cl)N1CCN(c2ccc(F)cc2)CC1 (stereo not drawn) | 7 | 1 | 0.9 | 1.2 | -1
O=C1CCCC2=C1C(c1ccccc1)CC(=O)N2c1ccccc1 (stereo not drawn) | 78* | 0.9 | 0.2 | 0.9 | 6
COc1ccc2c(c1)OC13CCCCC1C2C(C(=O)c1ccccc1)C(=O)N3 (stereo not drawn) | 16 | 0.8 | 0.8 | 0.7 | 15
CCOc1ccc(NS(=O)(=O)c2ccc3[nH]c(=O)oc3c2)cc1 | 88* | 0.1 | 0.1 | 1 | 87*
COC(=O)Nc1c(C)nn(Cc2ccccc2C)c1C | 58* | 1 | 0.4 | 1 | -3
O=C(CCSc1ccccc1)Nc1ccc(S(=O)(=O)N2CCOCC2)cc1 | 55* | 0.2 | 0.4 | 1.7 | 85*
COC(=O)c1cccc(N(C(=O)CNC(=O)c2ccco2)C(C(=O)NC2CCCC2)c2ccco2)c1 (stereo not drawn) | 25 | 0.4 | 0.7 | 1.5 | 64*
Cc1cc(O)c(C(C[N+](=O)[O-])c2ccc(Cl)cc2Cl)c(=O)o1 (stereo not drawn) | 77* | 0 | 0.2 | 1.4 | 98*
COc1cc(C2Nc3ccccc3C(=O)N2c2ccccc2)ccc1O (stereo not drawn) | 38 | 0.3 | 0.6 | 1.3 | 75*
COC(=O)c1ccc(C)c(NS(=O)(=O)c2ccc(NC(C)=O)cc2)c1 | 76* | 0 | 0.2 | 1.1 | 96*
COC(=O)c1cc(-c2ccc(OC)c(OC)c2)n[nH]1 | 55* | 0.8 | 0.4 | 1.8 | 21
O=C(c1cccs1)n1cc(C(=S)N2CCOCC2)c2ccccc21 | 68* | 0.9 | 0.3 | 0.9 | 12
CS(=O)(=O)N1CCC(C(=O)N2CCC(Cc3ccccc3)CC2)CC1 | 9 | 1 | 0.9 | 1.4 | 1
COC(=O)c1ccc(N2C(=O)CC(Sc3n[nH]c(C)n3)C2=O)cc1 (stereo not drawn) | 8 | 1 | 0.9 | 1.6 | 5
CCCNC(=O)Nc1nccs1 | -1 | 1 | 1 | 1.1 | -2
COC(=O)c1ccc(CSc2ncnc3sc(C)c(C)c23)o1 | 20 | 0.9 | 0.8 | 0.7 | 6
Cc1cc(C(=O)COC(=O)C2=COCCO2)c(C)n1-c1ccc2c(c1)OCO2 | 92* | 0.1 | 0.1 | 1 | 85*
COc1ccc(Cl)cc1N/C(N)=N/c1nc(CSc2ccc(C)cc2)cc(=O)[nH]1 | 52* | 0.2 | 0.5 | 2.6* | 76*
CCN(c1ccccc1)S(=O)(=O)c1ccc(NC(=S)NC(=O)c2cccs2)cc1 | 32 | 0.2 | 0.7 | 1.2 | 77*
Cc1ccc(-c2nc(-c3ccccc3)no2)c(Cl)c1 | -14 | 1.1 | 1.1 | 0.9 | -14
Cc1ccc2[nH]c3c(=O)n(CCN4CCOCC4)cnc3c2c1 | 8 | 1 | 0.9 | 1 | -4
CCOC(=O)c1c(NC(=O)CSc2nc3ccccc3s2)sc(C)c1C | 28 | 0.3 | 0.7 | 1.1 | 65*
SMILES | CYP2C19 inh | CYP2C9 activ | CYP2C19 act | PLAP activator | CYP2C9 inhib
CCCCCC(=O)NC(NC(=S)Nc1ccc(S(N)(=O)=O)cc1)C(Cl)(Cl)Cl (stereo not drawn) | 60* | 0.1 | 0.4 | 1.1 | 93*
CCn1c(C)nc2cc(C(=O)NNS(=O)(=O)c3c(C)c(C)cc(C)c3C)ccc21 | 55* | 1 | 0.5 | 2* | -2
CCC(=O)Nc1ccc(Cl)c(NC(=O)C(C)C)c1 | -1 | 1 | 1 | 0.9 | 4
COc1ccc(S(=O)(=O)N(C)CC(=O)Nc2ccccc2C(F)(F)F)cc1OC | 76* | 1.9 | 0.2 | 1 | -92
CC(C)C(C(=O)Nc1ccc2c(c1)OCCO2)N1C(=O)c2ccccc2C1=O (stereo not drawn) | 22 | 0.5 | 0.8 | 1.2 | 49
Cn1c(=O)[nH]c(=O)c2c1nc(N1CCCCC1)n2CCOc1ccccc1 | 30 | 0.9 | 0.7 | 1.3 | 8
Cc1ccc(S(=O)(=O)Nc2nc3ccccc3nc2N2CCN(c3ccccc3F)CC2)cc1 | 30 | 0 | 0.7 | 1.6 | 100*
O=C(Nc1ccc(S(=O)(=O)N2CCCCC2)cc1)c1ccncc1 | 99* | 0 | 0 | 1.1 | 98*
CCOC(=O)c1ccc(NC(=O)Nc2c(C)nn(C)c2C)cc1 | 4 | 0.9 | 1 | 0.9 | 7
CCN1CCc2c(sc3c2c(NCc2ccco2)nc2nnnn23)C1 | 42 | 0.5 | 0.6 | 1.5 | 53*
CCOc1ccc(C(=O)NCc2ccccn2)cc1 | -17 | 1.2 | 1.2 | 0.9 | -16
O=C(CSc1ncn(-c2ccccc2)n1)N1CCN(c2ccccc2)CC1 | 64* | 0.4 | 0.4 | 1 | 59*
CCCOc1ccc(C(=O)NNC(=S)NC(=O)c2cc(-c3ccccc3)nc3ccccc23)cc1 | 17 | 0.5 | 0.8 | 1.2 | 47
CCOC(=O)c1oc2c(c1C)/C(=N/O)CCC2 | 26 | 0.9 | 0.7 | 0.9 | 7
CCS(=O)(=O)c1ccc2oc(SCC(=O)NCCC3=CCCCC3)nc2c1 | 44 | 0.3 | 0.6 | 1 | 72*
Cc1ccc2nc3c(cc(C(N)=S)c(=N)n3CCCOC(C)C)c(=O)n2c1 | 81* | 0.5 | 0.2 | 1.2 | 49
O=C(N1CCOCC1)N1CCC(n2nnc3ccccc32)CC1 | 6 | 0.6 | 0.9 | 1.2 | 38
CSc1nc(-c2ccccc2)nc(N2CCCC2)c1C(C)=O | 6 | 0.8 | 0.9 | 0.9 | 25
C(=C\c1cccc2ccccc12)/c1nnc(-c2cccs2)o1 | 10 | 1.4 | 0.9 | 0.8 | -35
Cc1ccc(C(=O)N2C3C=CC(C3)C2(C(F)(F)F)C(F)(F)F)cc1 (stereo not drawn) | 19 | 0.7 | 0.8 | 1 | 34
CC1=C(C(=O)OC(C)C)C(c2cccnc2)C2=C(CCCC2=O)N1 (stereo not drawn) | 46 | 0.7 | 0.5 | 0.9 | 32
Cc1ccc(CO/N=C\Cc2snc(Sc3ncc(C(F)(F)F)cc3Cl)c2C#N)cc1 | 52* | 1.2 | 0.5 | 0.8 | -19
ON1C2CCCCC2N(O)C1c1c(F)c(F)c(F)c(F)c1F (stereo not drawn) | 13 | 1 | 0.9 | 0.8 | -4
CCCCNc1oc(-c2cccs2)nc1S(=O)(=O)c1ccccc1 | 19 | 0.7 | 0.8 | 0.9 | 30
